CYP2C19 activ: activators of human cytochrome P450 2C19; recombinant CYP2C19, luciferin-H EGE luminescence; hits give high values; 0 = fully inhibited enzyme, 1 = untreated enzyme; activation factor at 5 µM; 96,000 tested, under 10 active;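 active = activation factor of at least 2 at 5 µM in the primary screen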
sEH activator: activators of human soluble epoxide hydrolase; purified human sEH enzymatic activity, activator screen; 91,000 tested, 0.04% active; activation, % at 2 µM; P34913; in the data active = activation above about 37%
sEH inh: inhibitors of human soluble epoxide hydrolase; P34913; recombinant human sEH enzymatic activity assay; inhibition, % at 2 µM; 91,000 tested, 0.34% active; AID 707; in the data active = inhibition above about 80%
CYP2C9 activ: activators of human CYP2C9. P11712. 96,000 tested, 1.4% active. AID 1024. recombinant CYP2C9, luciferin-H conversion, luminescence; hits give high values; factor 1 = untreated enzyme, 0 = blocked. activation factor at 5 µM;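 active = activation factor of 2 or more for CYP2C9 at a 5 µM dose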
Target sequence (P11712 whole entry, looked up): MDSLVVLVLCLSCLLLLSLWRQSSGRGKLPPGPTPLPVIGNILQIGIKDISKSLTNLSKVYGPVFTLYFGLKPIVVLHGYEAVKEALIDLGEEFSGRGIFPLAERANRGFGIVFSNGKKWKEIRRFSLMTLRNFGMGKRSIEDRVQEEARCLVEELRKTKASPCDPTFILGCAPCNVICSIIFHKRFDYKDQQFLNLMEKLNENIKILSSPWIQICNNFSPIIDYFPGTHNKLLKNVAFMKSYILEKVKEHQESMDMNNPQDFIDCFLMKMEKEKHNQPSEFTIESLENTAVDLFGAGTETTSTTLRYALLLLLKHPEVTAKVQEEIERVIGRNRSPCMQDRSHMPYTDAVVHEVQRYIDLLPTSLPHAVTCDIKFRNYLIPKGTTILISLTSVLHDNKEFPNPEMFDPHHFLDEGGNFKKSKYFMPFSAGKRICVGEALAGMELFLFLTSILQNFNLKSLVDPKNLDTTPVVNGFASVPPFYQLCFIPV
CYP2C9 inh: blocks human cytochrome P450 2C9; P11712; AID 777; inhibition, % at 5 µM; CYP2C9 Supersomes, luciferin-H conversion, luminescence; 96,000 tested, 20% active;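 active = blocking of liver enzyme CYP2C9 beyond about 50% at 5 µM, limit read from the data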
CYP2C19 inhib: inhibitors of human CYP2C19; CYP2C19 Supersomes, luciferin-H EGE luminescence, 30 min; P33261; 96,000 tested, 21% active; inhibition, % at 5 µM;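 active = CYP2C19 inhibition above a set limit at 5 µM in the primary screen, cut at about 50% in these data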
Each line names hits and unclear results; the compound was inactive in the other large screens. An excerpt weighted towards active compounds, which were near 27% of everything screened.

Cc1cc(NC(=O)COC(=O)c2ccc(S(=O)(=O)N3CCCc4ccccc43)cc2)no1	CYP2C9 inh 66.2
CCOC(=O)c1oc2cc(O)ccc2c(=O)c1-c1ccccc1OC	none
CS(=O)(=O)N1N=C(c2ccc(Cl)cc2)CC1c1cccs1 (centres undefined)	CYP2C9 inh 56, CYP2C19 inhib 94
COc1ccc(N2C(=O)C(Cl)=C(NCc3ccccc3)C2=O)cc1	CYP2C9 inh 96, CYP2C19 inhib 99
CCOC(=O)C1CCN(c2c(N(C)Cc3ccco3)c(=O)c2=O)CC1	none
O=S(=O)(NC1CCCCC1)c1cccc(-c2nnc(-c3ccccc3)o2)c1	CYP2C9 inh 84
CCOC(=O)C1=C(C)NC(=O)NC1c1ccc(OCC(=O)Nc2ccccc2)c(OC)c1 (centres undefined)	CYP2C9 inh 91.1, CYP2C19 inhib 70.3
CC(C)n1c(=S)[nH]c2ccccc2c1=O	none (no result: sEH activator, sEH inh)
CCOC(=O)C(=O)Nc1nnc(CCc2ccccc2)s1	none (no result: CYP2C19 activ, CYP2C9 activ, CYP2C9 inh, CYP2C19 inhib)
Cn1c(SCC(=O)c2ccccc2)nnc1-c1cccc(N)c1	CYP2C19 inhib 95
O=C(NCCCN1CCN(c2cccc(Cl)c2)CC1)C1CCC(=O)N1Cc1ccccc1Cl (centres undefined)	none
COc1ccc(NC(=O)CCCn2c(=O)[nH]c3ccccc3c2=O)cc1	CYP2C9 inh 88.7, CYP2C19 inhib 52.7
CCOC(=O)C1CCCN(C(=O)CC(c2ccccc2)c2ccccc2)C1 (centres undefined)	none (no result: CYP2C19 activ, CYP2C9 activ, CYP2C9 inh, CYP2C19 inhib)
COc1cc(OC)c(NC2=NCCCCC2)cc1Cl	none
COc1ccc2c(CC(=O)N3CCc4ccccc43)coc2c1	CYP2C19 inhib 64
C/C(N)=C(/C#N)C(=O)COC(=O)CCSc1ccccc1Cl	CYP2C19 inhib 64.4
CCOC(=O)N1CCC(N2Cc3cccc(C(=O)Nc4ccc(F)cc4)c3C2=O)CC1	CYP2C9 inh 90
CCc1cc(C(=O)NNC(=S)NCC2CCCO2)cs1 (centres undefined)	none
O=C(Nc1cnn(Cc2c(Cl)cccc2Cl)c1)C(c1ccccc1)c1ccccc1	CYP2C9 inh 87.1
N#CC(C(=O)NC1CC1)c1nc2ccccc2nc1N1CCN(C/C=C/c2ccccc2)CC1 (centres undefined)	none
CN(C)CCCNC(=O)c1cc(S(=O)(=O)N2CCOCC2)ccc1F	none
C=CCN(CC=C)CC(=O)Nc1ccc(S(N)(=O)=O)cc1	none (no result: CYP2C19 activ, CYP2C9 activ, CYP2C9 inh, CYP2C19 inhib)
CCOC(=O)N1CCC(NC(=O)c2ccc3c(c2)N(CC)CCS3)CC1	none (no result: CYP2C19 activ, CYP2C9 activ, CYP2C9 inh, CYP2C19 inhib)
COc1cc(C(=O)NCCC(C)C)c([N+](=O)[O-])cc1OC	none
Nc1nc(SCC(=O)Nc2ccccc2Sc2ccccc2)n[nH]1	CYP2C9 inh 51.4, CYP2C19 inhib 99.0
COc1ccc(-c2nc(CSCC(=O)NCCC3=CCCCC3)c(C)o2)cc1OC	CYP2C19 inhib 60.0
CN(c1ccc(C(=O)N2CCCCC2)cc1)S(=O)(=O)c1ccccc1	none
CC1Cc2ccccc2N1C(=O)COC(=O)c1ccc(S(=O)(=O)N(C)C)cc1 (centres undefined)	none
N#Cc1c(-c2cccs2)cc(C2CC2)nc1SCC(N)=O	CYP2C19 inhib 59
COc1ccc(S(=O)(=O)n2nc(OC(=O)c3ccccc3)cc2N)cc1	none
O=C(CSc1nnnn1-c1ccccc1)NC(=O)Nc1ccc2c(c1)OCCO2	none
CCn1cc(S(=O)(=O)CC(=O)Nc2cc(C)ccc2C)c2ccccc21	CYP2C19 inhib 95.5
CC(C)c1[nH]nc2c1C(c1cccc(OC(=O)N3CCOCC3)c1)C(C#N)=C(N)O2 (centres undefined)	none
COc1ccc(S(=O)(=O)Nc2ccccc2C)cc1	CYP2C9 inh 51.0, CYP2C19 inhib 99.5
CC(=O)Nc1ccc(S(=O)(=O)Oc2cccc(N3C(=O)C4CCCCC4C3=O)c2)cc1 (centres undefined)	CYP2C9 inh 75.1
COc1ccc(OCc2nnc3n2N=C(c2ccc(OC)cc2)CS3)cc1	CYP2C9 inh 90, CYP2C19 inhib 88 (no result: sEH activator, sEH inh)
CC(OC(=O)CCc1nc2ccccc2[nH]c1=O)C(=O)c1ccccc1 (centres undefined)	CYP2C9 inh 66.9, CYP2C19 inhib 95.8
Cc1cccc(NC(=S)NNC(=O)c2sccc2C)c1	CYP2C9 inh 88.0, CYP2C19 inhib 73.3
CCOC(=O)CSc1nc(N)c2c3c(sc2n1)CCCC3	CYP2C9 inh 62
c1ccc(OCCCn2nnc(-c3cccnc3)n2)cc1	CYP2C19 inhib 51.1
O=C(CCS(=O)(=O)c1ccc(Cl)cc1)Oc1ccc2c(c1)OCO2	none (no result: sEH activator, sEH inh)
COc1ccc(Cl)cc1NC(=O)Cn1cccc1	CYP2C9 activ 2.8
CCOC(=O)C1=C(C)Nc2nc(SC)nn2C1c1ccc(C(=O)OC)cc1 (centres undefined)	none
COc1ccc(S(=O)(=O)N(C)CC(=O)N2CCC(C(N)=O)CC2)cc1Cl	CYP2C9 activ 2 (no result: sEH activator, sEH inh)
CN(c1ccccc1)C(c1ccc(F)cc1)c1nnnn1C1CCCC1 (centres undefined)	CYP2C9 inh 82, CYP2C19 inhib 90
CCc1cc2c(=O)c(Oc3ccccc3)c(C)oc2cc1O	none
CC1(C)CC(=O)C(C2(O)C(=O)N(Cc3ccccc3)c3ccccc32)CO1 (centres undefined)	CYP2C19 inhib 63
CCn1c(CNC(=O)c2cccc(C)c2)nc2ccccc21	none
CCOC(=O)N1CCN(Cc2cccs2)CC1	CYP2C19 inhib 90
Cc1ccc2c(CC(=O)NCC3COc4ccccc4O3)coc2c1 (centres undefined)	CYP2C9 inh 95, CYP2C19 inhib 100 (no result: sEH activator, sEH inh)
Cc1ccc(Cl)cc1N1CCN(C(=O)C2(S(=O)(=O)c3ccc(Cl)cc3)CC2)CC1	CYP2C9 inh 89, CYP2C19 inhib 84
CN1CCN(S(=O)(=O)c2ccc3ccccc3c2)CC1	CYP2C9 activ 2.5
CCOc1ccc(Oc2nc(Nc3ccc(C)cc3)nc(N(C)C)n2)nn1	none
Cc1cccc(N2CCN(CCNC(=O)c3cc4c(s3)CS(=O)(=O)C4)CC2)c1C	CYP2C9 inh 53
Cc1noc(C)c1S(=O)(=O)NCC(=O)O	none
CCN(CC)CCCNC(=O)c1cn(CCOC)c(=O)c2c1c1ccccc1n2C	none
CN1CCN(S(=O)(=O)c2cc([N+](=O)[O-])ccc2N2CCCCCC2)CC1	CYP2C19 inhib 56
O=C1c2ccccc2C(=O)N1CCC1=CCCCC1	CYP2C19 inhib 61.3
COc1ccccc1CCn1cnc2c3cc(C)ccc3n(C)c2c1=O	CYP2C9 inh 71, CYP2C19 inhib 93

Bioassay records from PubChem.
